Bioassay records from PubChem.
CtBP-E1A blk = blocks the CtBP interaction with E1A. AlphaScreen GST-E1A/His-CtBP binding, 1536-well; hits give low values. activity change, % (test concentration not listed). actives 0.49% (n = 340,000). AID 651724; in the data active = activity change below about -65%; inconclusive = mostly about -30% to -63%
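Steps: dispense buffer (Tris pH 8.0, NaCl 300 mM, TCEP 1 mM, BSA, Tween 20); add 5X protein mix (GST-E1A, His-CtBP, 125 nM each); pin 23 nL compound; 2 h at 37 °C, dark; add 5X beads (50 ug/mL); 1 h; read.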
TDP1 cell noCPT = qHTS for Inhibitors of human tyrosyl-DNA phosphodiesterase 1 (TDP1): qHTS in cells in absence of CPT | DT40 Tdp1-/- hTDP1 cells, no CPT, ATP luminescence, 48 h | Potency, µM (doses to about 46.2 µM), inactives show top-dose activity change, negative = growth inhibition, hits mostly inhibitors | actives 15% (n = 420,000) | AID 686978, 2013; also: potency is read from the fitted curve at half-maximal effect; nearly all actives have a fitted effect of over 55% in size
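A cellular qHTS used chicken DT40 cells lacking endogenous Tdp1 but carrying stably transfected human TDP1. Compounds were applied without camptothecin, and cell growth kinetics were judged by ATP-dependent luminescence after ≥48 hr.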
IL1B secr inh = blocks inflammasome-driven IL-1 beta release | actives 4.7% (n = 360,000) | THP-1 LPS/ATP IL-1B secretion, AlphaLISA, 16 h; hits give low values | AID 743279 | activity change, % at 57.5 µM; in the data active = activity change below about -50%; inconclusive = mostly about -30% to -49%
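THP-1 cells pretreated 1 hr with compounds (up to 57.5 uM final), then stimulated with LPS (250 ng/mL final) plus ATP (1.25 mM final); secreted IL-1B measured by AlphaLISA after 16 hr, decreased signal indicating inhibition.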
Six1-Eya2 blk = inhibitors of human Six1/Eya2 interaction; Q15475+O00167; AlphaScreen GST-Six1/His-Eya2 binding, biochemical; hits give low values; AID 651725; activity change, % (test concentration not listed); actives 0.56% (n = 360,000); in the data active = activity change below about -65%; inconclusive = mostly about -30% to -63%
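AlphaScreen with GST-Six1 and His-Eya2 (5X mix: 250 nM and 500 nM), glutathione donor and nickel acceptor beads; buffer 50 mM Tris pH 8.0, 300 mM NaCl, 1 mM TCEP; 1 h at 37 C in the dark.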
TDP1 cell CPT = growth inhibition of DT40 Tdp1-/-;hTDP1 cells with camptothecin (screen for TDP1 inhibitors). actives 12% (n = 420,000). chicken DT40 Tdp1-/-;hTDP1 cells + 20 nM CPT, ATP luminescence, 48 h. AID 686979. Potency, µM (top dose mostly 46.2 µM), inactives show top-dose activity change, negative = growth inhibition, hits mostly inhibitors; also: potency is read from the fitted curve at half-maximal effect; nearly all actives have a fitted effect of over 55% in size
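Cell growth measured by CellTiter-Glo luminescence after a minimum 48 h, 37 C compound exposure with 20 nM CPT in Tdp1-knockout DT40 cells stably expressing hTDP1, seeded 400/well; qHTS titration format.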
TDP1 block = blocks human tyrosyl-DNA phosphodiesterase 1. recombinant TDP1, AlphaScreen DNA substrate cleavage. Potency, µM (highest dose often 130 µM), for the others: top-dose activity change, negative = inhibition, actives largely listed as inhibitors. actives 0.28% (n = 350,000); also: potency is read from the fitted curve at half-maximal effect; nearly all actives have a fitted effect of over 40% in size
Target sequence (Q9NUW8 whole entry, looked up): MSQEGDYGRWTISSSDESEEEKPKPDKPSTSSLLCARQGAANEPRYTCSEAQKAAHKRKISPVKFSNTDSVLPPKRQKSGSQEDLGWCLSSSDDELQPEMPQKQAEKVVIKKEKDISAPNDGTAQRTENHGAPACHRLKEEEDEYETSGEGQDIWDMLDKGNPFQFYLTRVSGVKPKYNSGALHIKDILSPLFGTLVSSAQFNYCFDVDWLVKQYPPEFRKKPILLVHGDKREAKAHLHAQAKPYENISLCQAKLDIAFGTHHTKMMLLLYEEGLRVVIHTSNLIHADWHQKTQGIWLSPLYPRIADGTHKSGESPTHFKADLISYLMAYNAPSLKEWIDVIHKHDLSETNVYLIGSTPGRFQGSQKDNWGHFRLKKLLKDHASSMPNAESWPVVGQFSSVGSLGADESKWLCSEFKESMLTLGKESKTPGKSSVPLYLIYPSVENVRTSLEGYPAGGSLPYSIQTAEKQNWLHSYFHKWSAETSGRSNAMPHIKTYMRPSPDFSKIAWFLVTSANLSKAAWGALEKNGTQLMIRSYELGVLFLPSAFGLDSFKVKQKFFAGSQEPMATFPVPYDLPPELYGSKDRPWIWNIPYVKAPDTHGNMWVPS
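Recombinant human Tdp1 (E. coli-expressed, 1 nM final) preincubated with compounds 15 min at room temperature, then 5'-biotin/3'-phosphotyrosine-FITC DNA substrate (15 nM final) added for 5 min. AlphaScreen beads (10 ug/ml final) added 10 min; cleavage lowers signal.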
Numbers without * were called inactive; ? = inconclusive; . = no result given; [ ] = another dose, or the depositor's remark. The list is not random: actives were taken first. Their share in the collection is about 18%. Unless noted, calls follow the shape of the dose curve; as a rule, active = well fitted curve in the direction sought with a large enough effect; inconclusive = small, poorly fitted or top-dose-only effect, or another doubt; inactive = no such curve, though single readings can be large; an effect the other way counts as inactive or inconclusive. % is scaled to controls: 0 for no effect and ±100 for the full control effect.

SMILES | CtBP-E1A blk | TDP1 cell noCPT | IL1B secr inh | Six1-Eya2 blk | TDP1 cell CPT | TDP1 block
COc1ccc(NC2CCCN(C(=O)c3ccc(C)nc3)C2)cc1 (configuration not stated) | 6 | 15% | 15 | -2 | 0% | 3%[56.1 µM]
CCOc1ccccc1NC(=O)C(OC(=O)c1ccc(N(C)C)cc1)c1ccccc1 (configuration not stated) | -1 | ? | 17 | -6 | 0.58µM* | 1%
Cc1ccc(NC(=O)CNC(=O)C23CC4CC(CC(C4)C2)C3)nc1 | 4 | -16% | 0 | 3 | ? | .
C/C(CC(=O)Nc1ccccn1)=N\NC(=O)c1ccc([N+](=O)[O-])cc1Cl | 23 | 4% | -1 | ? | 1% | -8%
Fc1ccc(NC(=S)Nc2cccc3ccccc23)cc1F | -11 | 16µM* | 2 | -9 | ? | 3%
CCN1c2ccccc2N(C)C1(C)c1ccccc1 (configuration not stated) | -26 | 3.7µM* | 5 | ? | 3.7µM* | 8%
NS(=O)(=O)c1cccc(-n2cnnn2)c1 | 5 | 5% | 12 | -2 | -9% | 0%
CCO[C@H]1OC(C(=O)Nc2ccccc2)=C[C@@H](c2csc3ccccc23)[C@@H]1CCCO | -2 | -101% | 0 | -4 | ? | 5%
O=C(COC(=O)C1=COCCO1)Nc1ccc(F)c(F)c1 | 6 | -18% | 1 | 1 | 4% | .
Cc1nc(C(=O)NNC(=O)c2ccc(Cl)cc2)cs1 | -7 | 12µM* | 66 | 6 | 16µM* | .
O=C(CCC(=O)N1CCSc2ccccc21)NCc1ccccc1Cl | . | ? | . | . | 10µM* | 2%
Clc1ccc(SCNc2ccccc2Cl)cc1 | . | ? | ? | 4 | 9.2µM* | .
CN(Cc1cccc(F)c1)C(=O)c1ccc(S(=O)(=O)C(F)F)cc1 | -15 | -18% | 7 | -5 | -9% | 4%
O=C(O)CCn1c(C2CCCCC2)nc2ccccc21 | 3 | 6% | 4 | -2 | 0% | -5%
CCn1c(C)cc(/C=C2/SC(=O)N(C(C)C(=O)OC)C2=O)c1C (configuration not stated) | -10 | 21µM* | -5 | ? | ? | .
COCCNC(=O)C(c1ccco1)N(C(=O)Cn1nnc2ccccc21)c1cccc(C)c1C (configuration not stated) | -1 | ? | 2 | 2 | -7% | 9%
CCSc1ccccc1C(=O)N1CCN(c2ccc([N+](=O)[O-])cc2)CC1 | . | 16µM* | 2 | -9 | ? | 5%
CCOC(=O)C(C)Oc1cccc2c(=O)n(CC(=O)N3CCN(C(=O)OCC)CC3)ccc12 (configuration not stated) | 3 | -21% | -18 | 0 | -6% | 0%
Cc1ccc(NC(=O)COC(=O)/C=C/c2cccs2)cc1 | 0 | ? | 0 | 7 | -16% | 8%
CCOc1ccc(-c2cc(C(=O)N3CCN(C)CC3)c3ccccc3n2)cc1 | 3 | ? | -3 | 0 | ? | 7%
COc1cccc(-c2nc3cc4c(cc3cc2CN(C(=O)c2cc(C)nn2C)C2CC2)CCC4)c1OC | . | 16µM* | . | . | 4.1µM* | .
COCCn1c(C)cc(/C=C2\NC(=S)N(C)C2=O)c1C | . | ? | -10 | -14 | -12% | 8%
CC(=O)NNC(=S)Nc1cc(S(=O)(=O)N(C)C)ccc1C | -3 | ? | 10 | -3 | -2% | 2%
Cc1nn(C)c(C)c1/C=N/N=C1\CCC2C3CCc4cc(O)ccc4C3CCC12C (configuration not stated) | -12 | 12µM* | -8 | -12 | ? | 4%
CCCS(=O)(=O)NC(=O)C1(C)CCN(C(=O)c2c(-c3ccccc3)noc2C)C1 (configuration not stated) | -19 | -3% | 3 | 14 | 6% | .
SMILES | CtBP-E1A blk | TDP1 cell noCPT | IL1B secr inh | Six1-Eya2 blk | TDP1 cell CPT | TDP1 block
CCC(=O)N1CCC1(C)C(=O)Nc1cccc2cccnc12 (configuration not stated) | 8 | -16% | 2 | 9 | 1% | .
COc1ccccc1-c1cc(SC)c(C#N)c(=O)o1 | . | 5.8µM* | ? | 0 | 3.7µM* | 0%
O=C(CSc1nnc(-c2ccc(F)cc2)o1)N1CCCc2ccccc21 | . | 18µM* | . | . | ? | 0%
Cc1cccc(OCC(=O)Nc2ccc3c4c(cccc24)CC3)c1C | 4 | 8.2µM* | 33 | 5 | 12µM* | 3%
CCCc1ccc(-c2cc(NC(=O)CSc3n[nH]c(N)n3)n(-c3ccccc3)n2)cc1 | -10 | ? | -5 | -3 | ? | 5%
CN1CCN(c2ncc3ncc(=O)n(Cc4ccc(F)cc4)c3n2)CC1 | . | -1% | . | . | -10% | .
O=C(NCc1ccc(Cl)cc1)N1CCN(Cc2ccccc2)CC1 | . | ? | -21 | 6 | 23µM* | 4%
O=[N+]([O-])c1ccc(/C=N\NS(=O)(=O)c2ccc(F)cc2)o1 | -11 | ? | -29 | -1 | 15µM* | 5%[56.1 µM]
Cn1cccc1/C=N/NC(=O)c1cc2ccccc2cc1O | -21 | 21µM* | 74 | -23 | -27% | 1%
CC(C)C[C@H](NC(=O)c1nc[nH]c1C(=O)NC1CCN(C(=O)OC(C)(C)C)CC1)C(=O)OC(C)(C)C | 0 | 18µM* | -4 | -1 | ? | 9%
CC(CCc1ccc2c(c1)OCO2)NN (configuration not stated) | . | 2% | . | . | 14% | .
CCn1c(C)nc([N+](=O)[O-])c1Sc1ccc(F)cc1 | . | 16µM* | ? | -3 | ? | 5%
Cn1c(=O)n(-c2ccc3c(c2)OCO3)c2nc(-c3ccc(Cl)cc3)nc(C(N)=O)c21 | . | ? | . | . | 15% | -1%
